Test results reported in PubChem BioAssay AID504766 (The Scripps Research Institute Molecular Screening Center, 2011).
Among all 340,000 compounds or so, about 3,400 (1%) were called active.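 Rule for the calls: active = inhibition above the mean over all tested compounds plus 3 SD (cut at about 4.2% in these data); inactive = the rest.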 What follows is part of a selection rich in actives, with near analogues and random picks from the rest.

molecular target: Nuclear receptor subfamily 0 group B member 1 (Homo sapiens) (UniProt P51843); assay: relief of DAX1 transcriptional repression – cell-based, HEK293, Gal4-DAX1, luciferase luminescence, primary screen (AID 504766); conditions: HEK293 Gal4-DAX1 luciferase reporter, at 6.75 µM, stronger effect = higher value;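 note: 0% = DAX1-transfected cells with DMSO and 100% = empty-vector control cells with DMSO; inhibition shows as a rise in luminescence from relieved DAX1 repression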
Sequence (P51843 207-470 limits assumed): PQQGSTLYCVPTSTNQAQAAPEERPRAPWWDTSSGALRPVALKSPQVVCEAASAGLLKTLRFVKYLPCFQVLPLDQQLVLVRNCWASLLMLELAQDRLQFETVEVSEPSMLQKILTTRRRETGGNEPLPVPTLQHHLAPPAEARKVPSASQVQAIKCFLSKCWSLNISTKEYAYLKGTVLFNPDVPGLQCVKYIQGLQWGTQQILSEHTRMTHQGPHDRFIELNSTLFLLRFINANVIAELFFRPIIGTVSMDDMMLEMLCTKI

Row | Compound | inhibition
1 | CCOC(=O)C(=Cc1ccccc1)C(=O)c1ccccc1 | -1.17% (inactive)
2 | COc1ccc(Cl)cc1NC(=O)CN(C)C(=O)c1cn(-c2ccccc2)nc1-c1cccs1 | -0.65% (inactive)
3 | COc1ccc(C(=O)NC2CC(C)(C)NC(C)(C)C2)cc1OC | 0.53% (inactive)
4 | COc1ccc(NC(=S)NCC2CCN(c3ccc(OC)cc3)C2)cc1 (configuration not stated) | 0.86% (inactive)
5 | O=C(Nc1ccccc1N1CCOCC1)c1csc2c1CCCC2 | -0.73% (inactive)
6 | COC(=O)C(Cc1c[nH]c2ccccc12)NC(=O)CCNC(=O)c1ccco1 (configuration not stated) | 0.93% (inactive)
7 | O=C(c1ccco1)N1CCN(Cc2cccc(C(F)(F)F)c2)CC1 | 4.58% (active)
8 | CC(C)C(=O)N1c2ccccc2NC2=C(C(=O)CCC2)C1c1ccc(N(C)C)cc1 (configuration not stated) | 4.33% (active)
9 | CCCC(=O)N1c2ccccc2NC2=C(C(=O)CCC2)C1c1ccc(F)cc1 (configuration not stated) | -0.04% (inactive)
10 | C=CCSC(CC)(CC)C(N)=O | 4.43% (active)
11 | COc1cccc(NC(=S)NC(=O)c2c(Cl)c(C)nn2C)c1 | 4.28% (active)
12 | O=C(NCc1nnnn1-c1ccc(Cl)cc1)c1ccc([N+](=O)[O-])o1 | 0% (inactive)
13 | C[C@H]1Cn2cnc(C(=O)N[C@H](C)c3ccccc3)c2C(=O)N1 | 1.52% (inactive)
14 | Cc1ccc([C@H]2N[C@]3(CCCN(CC4CCCCC4)C3=O)[C@H]3C(=O)N(Cc4ccccc4)C(=O)[C@@H]23)cc1 | -0.61% (inactive)
15 | COc1ccc(NC(=O)CCC(=O)N2CCN(S(=O)(=O)c3ccc(C)cc3)CC2)c(OC)c1 | -2% (inactive)
16 | COc1cccc(OC)c1C(=O)N1CCN(Cc2ccccc2F)CC1 | 2.65% (inactive)
17 | Cc1ccc(S(=O)(=O)N(CCc2ccccc2)c2ccc3c(c2)C2CC3CCN2C(=O)OCc2ccccc2)cc1 (configuration not stated) | -0.92% (inactive)
18 | O=C(NCCc1cccc(F)c1)C1CC(O)CN1C(=O)Nc1ccccc1 (configuration not stated) | 0.98% (inactive)
19 | O=C(c1ccc(F)cc1)n1cc(C(=S)N2CCOCC2)c2ccccc21 | 1.01% (inactive)
20 | CCCCCC(=O)N1C[C@H](O)[C@@H](n2cc(COC(=O)c3ccccc3)nn2)C[C@@H]1c1ccc(C)cc1 | 0.45% (inactive)
21 | CC1(C)C2CCC1(C)C(OC(=O)CCn1ccnc1)C2 (configuration not stated) | 0.23% (inactive)
22 | CCCCN(C(=O)CSCc1ccc(C)cc1)c1c(N)n(Cc2ccccc2)c(=O)[nH]c1=O | 0.19% (inactive)
23 | CC1(C)CN(CCc2ccccc2)C(=O)[C@H]1CC(=O)Nc1ccc(Br)cc1 | 0.23% (inactive)

Row | Compound | inhibition
24 | O=[N+]([O-])c1ccc2oc(-c3cccc(O)c3)nc2c1 | 0.69% (inactive)
25 | Cc1cc2[nH]ncc2cc1NC(=S)NC(=O)c1ccccc1 | 5.71% (active)
26 | Cc1ccccc1NC(=O)Cc1nc(COC(=O)C(C)(C)Oc2ccc(Cl)cc2)cs1 | -0.05% (inactive)
27 | CN(C)/C=C(/C(=O)c1ccc(Cl)c(Cl)c1)c1nnnn1-c1ccccc1 | 8.45% (active)
28 | CN(Cc1ccccc1)C(=O)c1cccc(C(=O)N(C)Cc2ccccc2)c1 | 0.91% (inactive)
29 | O=S(=O)(NC1CCCC1)c1ccc(-n2cnnn2)cc1 | 0.06% (inactive)
30 | C[C@@H]1CN([C@H](C)CO)C(=O)c2cc(Br)cnc2O[C@@H]1CN(C)Cc1cncnc1 | 0% (inactive)
31 | Cc1csc(=O)n1CCC(=O)OCC(=O)Nc1ccc(N2CCOCC2)cc1 | 0.99% (inactive)
32 | CNC(=S)N1N=C(c2ccccc2)CC1c1ccc(Br)cc1 (configuration not stated) | 1.07% (inactive)
33 | CSc1ncccc1C(=O)N1CCCC(Nc2ccc(F)c(F)c2)C1 (configuration not stated) | -0.54% (inactive)
34 | Cn1c(CSCC(=O)Nc2ccccc2)nnc1SCc1ccccc1 | -0.77% (inactive)
35 | CN(c1ccccc1)S(=O)(=O)c1ccc(C(=O)NCc2cccnc2)cc1 | -0.1% (inactive)
36 | CCN(CC)CCNc1ccc(Cl)cc1[N+](=O)[O-] | 0.15% (inactive)
37 | CCOc1ccc(NS(=O)(=O)c2ccc(C(=O)NCC3CCCO3)cc2)cc1 (configuration not stated) | 0.78% (inactive)
38 | N#Cc1c(NC(=O)C2CCCO2)sc2c1CCCCC2 (configuration not stated) | 4.7% (active)
39 | COc1ccccc1N1CCN(/N=C/c2ccc(O)cc2O)CC1 | 5.15% (active)
40 | O=C(Nc1ccc2oc(-c3ccccc3F)nc2c1)c1ccco1 | 2.35% (inactive)
41 | Cc1nnc(SCC(=O)NC(=O)NC2CCCC2)n1N | -0.17% (inactive)
42 | COc1ccc(/C=C2\SC(=S)N(CCC(=O)N3CCOCC3)C2=O)cc1OC | -0.88% (inactive)
43 | CN(C)C(CNC(=O)c1cccc(S(=O)(=O)N2CCc3ccccc3C2)c1)c1ccccc1 (configuration not stated) | -0.17% (inactive)
44 | C/C(COc1ccccc1)=N\NC(=O)c1nnn(-c2nonc2N)c1-c1ccc(C)cc1 | 1.15% (inactive)
45 | Cc1nc2cc3c(cc2s1)OCO3 | 5.8% (active)
46 | CC1CCCC(NC(=O)COC(=O)c2ccccc2C(=O)N(C)C2CCCCC2)C1C (configuration not stated) | -0.71% (inactive)

Row | Compound | inhibition
47 | COc1ccc(C(=O)O/N=C(\N)c2ccccn2)cc1[N+](=O)[O-] | 4.71% (active)
48 | COc1ccc(S(=O)(=O)N(C)C)cc1NC(=O)COC(=O)c1n[nH]c2ccccc12 | -0.33% (inactive)
49 | NC(=S)NN=Cc1ccc(OC(=O)COc2cc(Cl)c(Cl)cc2Cl)cn1 | -2.71% (inactive)
50 | COc1ccccc1OCC(=O)O/N=C(\N)c1ccccn1 | 2.91% (inactive)
51 | CCOc1ccc(CCNC(=O)COC(=O)c2ccc(C)c(S(=O)(=O)N3CCOCC3)c2)cc1OCC | -0.65% (inactive)
52 | O=C(NN=Cc1ccc([N+](=O)[O-])cc1)C1CC1 | 0.79% (inactive)
53 | C[C@@H]1CN([C@@H](C)CO)C(=O)c2cc(Br)cnc2O[C@@H]1CN(C)C(=O)C1CCCCC1 | 1.82% (inactive)
54 | Cc1cc(Cl)ccc1C(=O)C1CCCN(C(=O)c2ccc3c(c2)OCO3)C1 (configuration not stated) | 0.21% (inactive)
55 | COC(=O)C[C@H]1C[C@@H]2c3cc(N(C)C)ccc3O[C@@H]2[C@H](CO)O1 | 1.14% (inactive)
56 | C[C@@H]1CCCCO[C@H](CN(C)Cc2ccccc2)[C@@H](C)CN([C@H](C)CO)C(=O)c2cc(NS(=O)(=O)c3ccc(Cl)cc3)ccc2O1 | -0.88% (inactive)
57 | O=C(COc1ccc(Br)cc1)OCC(=O)c1ccc[nH]1 | -1.15% (inactive)
58 | CC1(C)CC(=O)NC=C(c2ccccc2)C1 | -0.26% (inactive)
59 | CCc1ccc(C(=O)NN=C2CCCCCC2)s1 | 1.24% (inactive)
60 | C#CCN(C[C@@H]1[C@@H](OC(=O)NC2CC2)[C@@H](OC(=O)NC2CC2)Cn2c(=O)ccc(=O)n21)S(=O)(=O)c1ccc(C)cc1 | -0.06% (inactive)
61 | O=C(CNC(=O)N1CC(=O)Nc2ccccc21)Nc1ccc(Br)cc1F | 0.45% (inactive)
62 | Cc1ccc(S(=O)(=O)N2CCOCC2)cc1NC(=O)c1ccncc1 | 0.21% (inactive)
63 | O=C(Nc1cc(S(=O)(=O)N2CCOCC2)ccc1Cl)c1cc(=O)c2ccccc2o1 | -1.1% (inactive)
64 | Cc1cnc(C(=O)OCC(=O)NCCCc2ccccc2)cn1 | 8.25% (active)
65 | Cc1ccc(-c2ccc(/C=N/NC(=O)CN3CCOCC3)o2)cc1[N+](=O)[O-] | -1.47% (inactive)
66 | O=C1c2ccccc2C(=O)c2c1cccc2N1CCN(CCO)CC1 | 0% (inactive)
67 | COc1ccccc1N1CCN(C(=O)C(=O)N/N=C/c2ccccc2F)CC1 | -0.62% (inactive)
68 | O=C1c2ccccc2C(=O)c2c1cccc2N1CCN(Cc2ccccc2)CC1 | 4.26% (active)
69 | c1c2c(cc3sc(N4CCCCC4)nc13)OCCO2 | -5.28% (inactive)

Row | Compound | inhibition
70 | CC(OC(=O)c1cccc(S(=O)(=O)N2CCOCC2)c1)C(=O)NCC1CCCCC1 (configuration not stated) | 0.27% (inactive)
71 | Cc1ccc(S(=O)(=O)N2C[C@H]3C(=O)C[C@@H](c4cccc5ccccc45)N(S(=O)(=O)c4ccc(C)cc4)[C@H]3C[C@H]2c2ccc(Cl)cc2)cc1 | -0.08% (inactive)
72 | COc1ccc(N(C(=O)CNC(=O)c2ccco2)C(C(=O)NCC2CCCO2)c2ccccc2)cc1Cl (configuration not stated) | 0.19% (inactive)
73 | N#CCCN(C(=O)Nc1ccc(Cl)c(Cl)c1)C1CCCCC1 | 1.35% (inactive)
74 | CN(C)/C=C(/C(=O)c1ccc(F)cc1)S(=O)(=O)c1ccc(F)cc1 | 7.15% (active)
75 | C[C@@H]1CN([C@H](C)CO)C(=O)c2cc(-c3ccc(F)cc3)cnc2O[C@H]1CN(C)C(=O)c1ccc(F)cc1 | -1.22% (inactive)
76 | N#CCCC(C#N)(c1cccnc1)N1CCOCC1 (configuration not stated) | -0.32% (inactive)
77 | Cc1ccc(-c2csc(NC(=O)C3=COCCO3)n2)cc1C | -1.52% (inactive)
78 | C[C@H]1CN([C@@H](C)CO)S(=O)(=O)c2ccc(Br)cc2O[C@H]1CN(C)C(=O)c1cnccn1 | -0.34% (inactive)
79 | Cc1ccc(Nc2nc(N)nc(CSc3nnc(C)s3)n2)cc1 | 4.29% (active)
80 | CCOC(=O)/C(C#N)=C/c1ccc(N2CCN(Cc3ccccc3)CC2)cc1 | -0.11% (inactive)
81 | COc1ccc(Cn2c(=O)oc3ccccc32)cc1 | 0.51% (inactive)
82 | CCn1c(CSCc2c(Cl)cccc2Cl)n[nH]c1=S | -0.93% (inactive)
83 | COC(=O)/C=C/C(=O)NCc1ccco1 | 1.74% (inactive)
84 | Cc1ccc(NC(=O)c2sccc2C)cc1[N+](=O)[O-] | 5.25% (active)
85 | COc1cc(C(=O)OCCCN2CCOCC2)cc(OC)c1OC | 0.71% (inactive)
86 | C[C@H]1CN([C@@H](C)CO)C(=O)CCCn2cc(nn2)CO[C@@H]1CN(C)S(=O)(=O)c1cccc(C#N)c1 | -0.32% (inactive)
87 | OCCC1CN(Cc2ccccc2-c2ccco2)CCN1Cc1ccsc1 (configuration not stated) | -0.73% (inactive)
88 | COc1ccc(-c2csc3nc(-c4ccccc4F)oc(=O)c23)cc1OC | -1.37% (inactive)
89 | Cc1cc(OCc2cc(C(=O)NCc3cc(C(C)C)no3)no2)cc(C)c1Cl | 7.06% (active)
90 | COc1ccc(-c2nnc(SC(C)C(=O)NC3CC3)o2)cc1 (configuration not stated) | 1.85% (inactive)
91 | N#CC1(Nc2ccc3c4c(cccc24)CC3)CCCCC1 | -0.16% (inactive)
92 | CCCc1ccc(S(=O)(=O)N2CCN(C(=O)c3cc(C)on3)CC2)cc1 | -0.87% (inactive)
